# Assay results: the supplement of paper PMC13380429
# System: Vero E6 infected with SARS-CoV-2
# Test: morphology score (similarity to uninfected cells); higher = more like uninfected cells
# Conditions: 24 h
row,SMILES,morphology score
1,COc1ccc(C(=O)c2ccccc2)c(O)c1 [oxybenzone] (10 µM),0.131
2,CCn1c(=O)c(-c2cc[nH]n2)cc2c(C)nc(N)nc21 [voxtalisib] (0.833333 µM),0.00591
3,Nc1c(-c2cccc(C(F)(F)F)c2)nsc1C(=O)O [amflutizole] (10 µM),0.00564
4,CCOC(=O)OC(C)OC(=O)[C@@H]1N2C(=O)[C@@H](NC(=O)[C@H](N)c3ccccc3)[C@H]2SC1(C)C (some centres undefined) [bacampicillin] (10 µM),-0.0144
5,Cc1ccc(NC(=O)C2(c3ccc4c(c3)OC(F)(F)O4)CC2)nc1-c1cccc(C(=O)O)c1 [lumacaftor] (10 µM),0.0696
6,CS[C@H]1SC[C@H]2C(=O)N(C)[C@@H](C(C)C)C(=O)OC[C@@H](NC(=O)c3cnc4ccccc4n3)C(=O)N[C@@H](C)C(=O)N(C)[C@@H]1C(=O)N(C)[C@@H](C(C)C)C(=O)OC[C@@H](NC(=O)c1cnc3ccccc3n1)C(=O)N[C@@H](C)C(=O)N2C [echinomycin] (0.833333 µM),-0.0512
7,CC(OC(=O)NCC1(CC(=O)O)CCCCC1)OC(=O)C(C)C (centres undefined) [gabapentin-enacarbil] (10 µM),-0.0175
8,O=C(O)c1cn(C2CC2)c2cc(N3CCNCC3)c(F)cc2c1=O [ciprofloxacin] (10 µM),0.046
9,Cc1ccc(/C=C2\CNC/C(=C\c3ccc(C)cc3)C2=O)cc1 (0.833333 µM),0.168
10,CCCCC1CCC(c2nc(-c3ccncc3)no2)CC1 (centres undefined) (10 µM),-0.00672
11,CCCCCN(C)CCC(O)(P(=O)(O)O)P(=O)(O)O [ibandronate] (10 µM),-0.0259
12,Cc1cccc(C)c1NC(=O)c1ccc(N)cc1 [ameltolide] (10 µM),-0.146
13,O=C(NCCCN1CCOCC1)c1cnn2c(-c3ccccc3)cc(-c3ccccc3)nc12 [reversan] (10 µM),0.226
14,O=C1CS[C@@H](c2ccccc2Cl)c2cc(Cl)ccc2N1 (racemic) (10 µM),0.245
15,O=c1[nH]c2cc(C(F)(F)F)c(N3CCOCC3)cc2n(CP(=O)(O)O)c1=O (10 µM),0.119
16,Cc1ccccc1C(=O)Nc1ccc(C(=O)N2CCCC(N(C)C)c3ccccc32)cc1 (centres undefined) [mozavaptan] (0.833333 µM),0.0205
17,COc1cc(C(=O)NCC2(N(C)C)CCCC2)cc(OC)c1OCc1ccccc1 (10 µM),0.334
18,Cc1nnsc1C(=O)Nc1ccc(-n2nc(C(F)(F)F)cc2C(F)(F)F)cc1 (10 µM),-0.0783
19,O=C(C1CCCCC1)N1CC(=O)N2CCc3ccccc3C2C1 (centres undefined) [praziquantel] (10 µM),0.151
20,COc1ccc(S(=O)(=O)N2c3ccc(Cl)cc3[C@](O)(c3ccccc3Cl)[C@@H]2C(=O)N2CCC[C@H]2C(N)=O)cc1OC [relcovaptan] (10 µM),-0.0372

row,SMILES,morphology score
1,CN1CCC(Nc2ncc3ncnc(Nc4ccc(F)c(Cl)c4)c3n2)CC1 (10 µM),0.0447
2,COc1ccc2nc3[nH]nc(C)c3c(NCCOCCO)c2c1 (10 µM),-0.00598
3,CC(C)(C)/[N+]([O-])=C/c1ccc(S(=O)(=O)O)cc1S(=O)(=O)O (10 µM),0.00191
4,Nc1ccc([As](=O)(O)O)cc1 [arsanilic-acid] (10 µM),-0.00345
5,Nc1ccccc1S(N)(=O)=O [2-aminobenzenesulfonamide] (10 µM),-0.162
6,FC(F)(F)c1cccc(C2=CCN(CCc3ccc4ccccc4c3)CC2)c1 [xaliproden] (10 µM),-0.0559
7,CC(=O)O[C@]1(C(C)=O)CC[C@H]2[C@@H]3C=C(C)C4=CC(=O)CC[C@@H]4[C@H]3CC[C@@]21C [nomegestrol-acetate] (10 µM),0.147
8,Cc1cc(N2CCCCC2)nc2ccccc12 (10 µM),0.282
9,Clc1ccc(C2=CCC[C@H]3CC[C@@H]2N3)cn1 (10 µM),-0.0924
10,COc1ccc(CN(CCN(C)C)c2ccccn2)cc1 [mepyramine] (10 µM),0.0933
11,Cc1cccc(-c2[nH]c(C(C)(C)C)nc2-c2ccc3nccnc3c2)n1 (10 µM),-0.0319
12,O=c1c(O)c(-c2cc(O)c(O)c(O)c2)oc2cc(O)cc(O)c12 [myricetin] (10 µM),0.195
13,Oc1cccc(-c2nc(N3CCOCC3)c3oc4ncccc4c3n2)c1 (10 µM),-0.0667
14,COC(=O)C1=C(C)NC(C)=C(C(=O)NCCCN2CCC(c3ccccc3)(c3ccccc3)CC2)C1c1ccc([N+](=O)[O-])cc1 (centres undefined) (0.833333 µM),0.212
15,O=C(Nc1ccccc1-c1cn2c(CN3CCNCC3)csc2n1)c1cnc2ccccc2n1 (0.833333 µM),0.075
16,Cc1cc(C(C#N)c2ccc(Cl)cc2)c(Cl)cc1NC(=O)c1cc(I)cc(I)c1O (centres undefined) [closantel] (10 µM),0.257
17,NC1=N[C@@](c2cccc(-c3cncnc3)c2)(c2ccnc(C(F)F)c2)c2cccc(F)c21 (10 µM),0.163
18,NC(=O)c1nc(F)cnc1O [favipiravir] (10 µM),0.0924
19,C[C@]12CC[C@@H]3c4ccc(OC(=O)c5ccccc5)cc4CC[C@H]3[C@@H]1CC[C@@H]2O [estradiol-benzoate] (10 µM),-0.19
